Values joined by “and” are separate entries in the source; they are usually repeats but may differ in a detail not shown here. Equal values may be shown once. Results filed as inconclusive are left out. A call without a number means that no potency is given here. Active and inactive are the calls of the source. Unless noted, the call rests on the fitted dose curve.
Tests used:
[1] = biological target: Glucocorticoid receptor (Homo sapiens) (UniProt P04150); assay: qHTS assay for small molecule agonists of glucocorticoid receptor signaling (AID 588532; active means well fitted curve in the direction sought with a large enough effect in the signal ratio, with a control signal flat; the % refers to the signal ratio); conditions: HeLa MMTV-bla, beta-lactamase ratio, agonist, 18 h; stronger effect = higher value; percent of dexamethasone control, DMSO zero
Method in brief: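 MMTV-bla HeLa, beta-lactamase reporter; medium with 1% charcoal/dextran-stripped FBS; cpds up to 92 uM, 18 h, 37 C; CCF4 readout 460/530 nm; Hill fit → EC50, efficacy vs 0.1 uM dexamethasone = 100%.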

[2] = biological target: Glucocorticoid receptor (Homo sapiens) (UniProt P04150); assay: qHTS assay for small molecule antagonists of glucocorticoid receptor signaling (AID 588533; active means well fitted inhibition curve with a large enough effect in the signal ratio, with a control signal flat, not every such curve was filed as active; the % refers to the signal ratio;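 further: cells stimulated with 2 nM dexamethasone as agonist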); conditions: HeLa MMTV-bla, GRE beta-lactamase ratio, antagonist mode, 18 h; series mostly up to 76.8 µM
Method in brief: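 Antagonist-mode qHTS: compound titrations added to GRE-bla HeLa cells, then dexamethasone 2 nM final; 18 h, 37 C. CCF4 FRET fluorescence normalized to dexamethasone and DMSO; IC50 from Hill fit.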

[3] = qHTS assay for small molecule antagonists of peroxisome proliferator-activated receptor delta signaling (AID 588535; active means well fitted inhibition curve with a large enough effect in the signal ratio, with a control signal flat, not every such curve was filed as active; the % refers to the signal ratio;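 on max response: cells co-treated with a PPAR-delta agonist as stimulator during compound exposure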); conditions: HEK293T PPARd-UAS-bla, beta-lactamase FRET ratio, 18 h; 460 nm channel
Method in brief: (§1)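 Inhibition of PPAR-delta response element-driven beta-lactamase expression is measured in HEK293T cells exposed to a compound titration series for 18 hrs at 37 C. Half-maximal inhibition comes from Hill equation fitting.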

[4] = biological target: Peroxisome proliferator-activated receptor delta (Homo sapiens) (UniProt Q03181); assay: as above; conditions: HEK293T PPARd-UAS-bla, beta-lactamase FRET ratio, 18 h; series mostly up to 76.7 µM
Method in brief: as §1

[5] = biological target: Peroxisome proliferator-activated receptor gamma (Homo sapiens) (UniProt P37231); assay: qHTS assay for small molecule agonists of peroxisome proliferator-activated receptor gamma signaling (AID 588536; active means well fitted curve in the direction sought with a large enough effect in the signal ratio, with a control signal flat, not every such curve was filed as active; the % refers to the signal ratio); conditions: HEK293 PPARg-UAS-bla, beta-lactamase ratio, 16 h, percent of rosiglitazone response, DMSO as zero; series mostly up to 76.7 µM
Method in brief: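 Beta-lactamase reporter read-out: CCF4 fluorescence (ex 405, em 460/530 nm) after 2 h at RT. HEK293 GeneBLAzer cells were treated for 16 h at 37 C. Hill fits gave EC50 and efficacy versus 2 uM rosiglitazone (100%) and DMSO (0%).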

[6] = biological target: Peroxisome proliferator-activated receptor gamma (Homo sapiens) (UniProt P37231); assay: qHTS assay for small molecule antagonists of peroxisome proliferator-activated receptor gamma signaling (AID 588537; active means well fitted inhibition curve with a large enough effect in the signal ratio, with a control signal flat, not every such curve was filed as active; the % refers to the signal ratio;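 further: reporter cells co-stimulated with 50 nM rosiglitazone agonist during compound treatment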); conditions: HEK293 PPARg-UAS-bla, beta-lactamase ratio, antagonist mode; series mostly up to 76.8 µM
Method in brief: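 Compounds are tested as concentration series for inhibition of rosiglitazone-driven (50 nM) reporter expression in GeneBLAzer PPAR-gamma-UAS-bla HEK293 cells. After 16 h at 37 C, CCF4 substrate is added for 2 h at room temperature and blue/green fluorescence is measured.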

[7] = biological target: Vitamin D3 receptor (Homo sapiens) (UniProt P11473); assay: qHTS assay for small molecule antagonists of vitamin D receptor signaling (AID 588541); conditions: HEK293T VDR-UAS-bla, beta-lactamase ratio, antagonist mode; series mostly up to 76.7 µM;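 further: receptor activated by calcitriol during compound treatment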
Method in brief: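 VDR-UAS-bla HEK293T cells (2000/well, 2% charcoal-stripped FBS) were treated with titrated compounds plus 1-alpha,25-dihydroxyvitamin D3 (50 nM or 3 nM final) for 16 h at 37 C. CCF4 beta-lactamase fluorescence was read; Hill fits gave IC50.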

[8] = biological target: Vitamin D3 receptor (Homo sapiens) (UniProt P11473); assay: qHTS assay for small molecule agonists of vitamin D receptor signaling (AID 588543); conditions: HEK293T VDR-UAS-bla, beta-lactamase ratio, 16 h; series mostly up to 76.8 µM
Method in brief: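 Agonist-mode beta-lactamase reporter: HEK293T VDR-UAS-bla cells in charcoal-stripped 2% FBS, compound series 16 h 37 C, CCF4 2 h RT. EC50 from Hill fit, scaled against DMSO and 50 nM calcitriol control.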

[9] = qHTS assay for small molecule agonists of retinoid X receptor alpha signaling (AID 588544); conditions: HEK293T RXRa-UAS-bla, beta-lactamase reporter, 18 h; 530 nm emission
[10] = biological target: Retinoic acid receptor RXR-alpha (Homo sapiens) (UniProt P19793); assay: as above; conditions: HEK293T RXRa-UAS-bla, beta-lactamase reporter, 18 h; series mostly up to 76.7 µM
[11] = biological target: Thyroid hormone receptor beta (Homo sapiens) (UniProt P10828); assay: qHTS assay for small molecule agonists of thyroid hormone receptor beta signaling (AID 588545); conditions: TR-UAS-bla GripTite HEK 293, beta-lactamase ratio, agonist mode, 18 h, percent of T3 response, DMSO as zero; series mostly up to 76.7 µM
Method in brief: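 Agonist activity was read as beta-lactamase CCF4 fluorescence (405 ex, 460/530 em), scaled between DMSO (0%) and 10 nM T3 (100%), then Hill-fitted for EC50 and efficacy. HEK 293 TR-UAS-bla cells in 2% charcoal/dextran FBS medium were exposed 18 h at 37 C.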

[12] = qHTS assay for small molecule antagonists of retinoid X receptor alpha signaling (AID 588546; active means well fitted inhibition curve with a large enough effect in the signal ratio, with a control signal flat, not every such curve was filed as active; the % refers to the signal ratio;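 further: cells stimulated with 9-cis-retinoic acid as agonist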); conditions: HEK293T RXRa-UAS-bla, beta-lactamase ratio, antagonist mode; measured here: W530 green channel, cytotoxicity proxy
Method in brief: (§2)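 Beta-lactamase reporter inhibition, read as CCF4 fluorescence ratio (ex 405, em 460/530 nm) after 2 h at RT. HEK293T UAS-bla cells, 2500/well, were stimulated with 9-cis-RA at 500 or 100 nM final alongside test compound for 18 h at 37 C.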

[13] = biological target: Retinoic acid receptor RXR-alpha (Homo sapiens) (UniProt P19793); assay: as above; conditions: HEK293T RXRa-UAS-bla, beta-lactamase ratio, antagonist mode
Method in brief: as §2

[14] = biological target: Thyroid hormone receptor beta (Homo sapiens) (UniProt P10828); assay: qHTS assay for small molecule antagonists of thyroid hormone receptor beta signaling (AID 588547; active means well fitted inhibition curve with a large enough effect in the signal ratio, with a control signal flat, not every such curve was filed as active; the % refers to the signal ratio;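 further: cells stimulated with 0.4 nM T3 agonist during compound exposure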); conditions: TR-UAS-bla HEK293, beta-lactamase ratio, antagonist mode, 18 h
Method in brief: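 TR-UAS-bla GripTite HEK293 cells in 2% charcoal/dextran FBS medium were preincubated 4 h at 37 C, given compound (0.59 nM to 92 uM) plus 0.4 nM T3 (final) for 18 h, then CCF4 for 2 h at RT; Hill fit gave IC50.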

[15] = biological target: Voltage-gated inwardly rectifying potassium channel KCNH2 (Homo sapiens) (UniProt Q12809); assay: qHTS Assay for Small Molecule Inhibitors of the Human hERG Channel Activity (AID 588834; active means well fitted inhibition curve with a large enough effect;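 further: top concentration of the series differs between compounds; lower thallium flux fluorescence means stronger hERG block; nearly all actives have a fitted effect of over 50% in size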); conditions: U2OS BacMam hERG, FluxOR thallium flux fluorescence; series mostly up to 92.2 µM
Method in brief: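 hERG block measured as reduced thallium-dye (FluxOR) fluorescence after stimulation buffer addition, read over 2 min. Cells were hERG-BacMam-transduced U2OS exposed to compound ~10 min […]; concentration-response fitted with Hill equation for AC50.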

[16] = qHTS assay for small molecule agonists of the antioxidant response element (ARE) signaling pathway (AID 651741; active means well fitted activation curve with a large enough effect in the signal ratio; the % refers to the signal ratio; further: potency means the concentration at half of the fitted maximal effect); conditions: HepG2 ARE-bla reporter, beta-lactamase FRET ratio, 16 h; series mostly up to 96 µM
Method in brief: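 Reporter: beta-lactamase under ARE, stably in HepG2. Exposure: 16 h, 37 C, compounds delivered in DMSO by pin tool after 5 h cell preincubation. Readout: FRET substrate fluorescence after 2 h at RT.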

[17] = qHTS assay for small molecule activators of the p53 signaling pathway (AID 651743; active means well fitted activation curve with a large enough effect in the signal ratio, not every such curve was filed as active; the % refers to the signal ratio); conditions: HCT-116 p53RE-bla, beta-lactamase FRET ratio, 16 h; stronger effect = higher value
Method in brief: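 Agonist-mode quantitative HTS in HCT-116 cells carrying a p53-response-element beta-lactamase reporter; 16 h compound treatment at 37 C, then FRET substrate loading for 2 h at room temperature and fluorescence read.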

[18] = qHTS assay for small molecule activators of the nuclear factor-kappa B (NF-kB) signaling pathway (AID 651749; active means well fitted activation curve with a large enough effect in the signal ratio; the % refers to the signal ratio); conditions: NF-kB-bla ME-180 cells, beta-lactamase FRET ratio, 16 h; stronger effect = higher value
Method in brief: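 Human ME-180 cervical cells with an NF-kB-bla construct; compounds added via 23 nL pin transfer, DMSO as vehicle; incubation 16 hr. Reporter activity measured by FRET disruption.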

[19] = qHTS assay for small molecule disruptors of the mitochondrial membrane potential - 1 hr assay (AID 651754); conditions: series mostly up to 92.2 µM; further: nearly all actives have a fitted effect of over 35% in size
Method in brief: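 Loss of mitochondrial potential shifts the cationic dye from red mitochondrial aggregates to green cytoplasmic monomers. Cells (HepG2) are treated with compound for 1 hr before a 30 min dye incubation at 37C.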

[20] = biological target: Bile acid receptor (Homo sapiens) (UniProt Q96RI1); assay: qHTS assay for small molecule antagonists of farnesoid X receptor signaling (AID 588526); conditions: HEK293T FXR-UAS-bla, beta-lactamase ratio, antagonist mode; series mostly up to 76.7 µM
Method in brief: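 Concentration-response titrations were fitted to the Hill equation for half-maximal inhibition and maximal response, with data normalised to 50 uM chenodeoxycholic acid and DMSO control wells. Cells: FXR-UAS-bla HEK293T, dialyzed FBS.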

Chain of Voltage-gated inwardly rectifying potassium channel KCNH2 (Homo sapiens) (Q12809 whole entry, looked up): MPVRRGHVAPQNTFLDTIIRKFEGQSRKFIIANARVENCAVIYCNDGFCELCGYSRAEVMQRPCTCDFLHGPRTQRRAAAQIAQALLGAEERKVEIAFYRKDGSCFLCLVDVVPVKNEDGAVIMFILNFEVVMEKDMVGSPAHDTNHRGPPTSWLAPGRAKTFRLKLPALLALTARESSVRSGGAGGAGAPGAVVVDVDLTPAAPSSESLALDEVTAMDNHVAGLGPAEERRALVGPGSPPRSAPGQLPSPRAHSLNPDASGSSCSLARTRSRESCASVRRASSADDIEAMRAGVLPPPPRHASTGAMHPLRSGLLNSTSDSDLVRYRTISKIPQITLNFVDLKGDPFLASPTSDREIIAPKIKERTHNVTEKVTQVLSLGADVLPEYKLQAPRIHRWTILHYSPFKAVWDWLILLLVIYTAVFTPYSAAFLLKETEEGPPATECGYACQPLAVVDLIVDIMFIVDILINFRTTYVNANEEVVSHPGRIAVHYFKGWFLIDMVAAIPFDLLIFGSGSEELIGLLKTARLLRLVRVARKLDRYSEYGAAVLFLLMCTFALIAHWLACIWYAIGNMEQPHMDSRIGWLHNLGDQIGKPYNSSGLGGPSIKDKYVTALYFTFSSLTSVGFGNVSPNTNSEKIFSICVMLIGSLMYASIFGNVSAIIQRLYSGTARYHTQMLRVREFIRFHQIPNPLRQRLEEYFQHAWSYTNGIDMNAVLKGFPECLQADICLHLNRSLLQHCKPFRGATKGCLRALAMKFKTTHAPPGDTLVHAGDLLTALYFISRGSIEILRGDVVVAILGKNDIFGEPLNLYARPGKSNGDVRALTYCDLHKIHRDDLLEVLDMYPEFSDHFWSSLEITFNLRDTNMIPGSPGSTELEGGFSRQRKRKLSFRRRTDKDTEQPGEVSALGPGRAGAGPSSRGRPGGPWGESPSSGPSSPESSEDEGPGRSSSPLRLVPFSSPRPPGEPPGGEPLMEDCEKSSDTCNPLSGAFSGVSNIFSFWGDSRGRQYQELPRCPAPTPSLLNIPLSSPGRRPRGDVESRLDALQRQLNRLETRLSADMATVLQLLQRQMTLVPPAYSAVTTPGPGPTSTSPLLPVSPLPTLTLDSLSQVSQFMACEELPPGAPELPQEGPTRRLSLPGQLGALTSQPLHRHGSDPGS
Chain of Thyroid hormone receptor beta (Homo sapiens) (P10828 whole entry, looked up): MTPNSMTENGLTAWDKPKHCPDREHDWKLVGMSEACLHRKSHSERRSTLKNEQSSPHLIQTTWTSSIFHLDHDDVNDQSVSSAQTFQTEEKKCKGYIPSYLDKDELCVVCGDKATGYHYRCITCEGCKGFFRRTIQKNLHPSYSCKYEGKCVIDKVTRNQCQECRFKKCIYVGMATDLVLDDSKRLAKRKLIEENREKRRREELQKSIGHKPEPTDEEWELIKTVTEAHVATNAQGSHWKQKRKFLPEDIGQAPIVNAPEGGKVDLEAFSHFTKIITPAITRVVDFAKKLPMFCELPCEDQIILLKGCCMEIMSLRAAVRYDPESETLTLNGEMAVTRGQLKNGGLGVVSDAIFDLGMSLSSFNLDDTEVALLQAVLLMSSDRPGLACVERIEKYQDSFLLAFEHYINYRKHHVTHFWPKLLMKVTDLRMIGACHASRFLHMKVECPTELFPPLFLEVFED
Chain of Peroxisome proliferator-activated receptor gamma (Homo sapiens) (P37231 whole entry, looked up): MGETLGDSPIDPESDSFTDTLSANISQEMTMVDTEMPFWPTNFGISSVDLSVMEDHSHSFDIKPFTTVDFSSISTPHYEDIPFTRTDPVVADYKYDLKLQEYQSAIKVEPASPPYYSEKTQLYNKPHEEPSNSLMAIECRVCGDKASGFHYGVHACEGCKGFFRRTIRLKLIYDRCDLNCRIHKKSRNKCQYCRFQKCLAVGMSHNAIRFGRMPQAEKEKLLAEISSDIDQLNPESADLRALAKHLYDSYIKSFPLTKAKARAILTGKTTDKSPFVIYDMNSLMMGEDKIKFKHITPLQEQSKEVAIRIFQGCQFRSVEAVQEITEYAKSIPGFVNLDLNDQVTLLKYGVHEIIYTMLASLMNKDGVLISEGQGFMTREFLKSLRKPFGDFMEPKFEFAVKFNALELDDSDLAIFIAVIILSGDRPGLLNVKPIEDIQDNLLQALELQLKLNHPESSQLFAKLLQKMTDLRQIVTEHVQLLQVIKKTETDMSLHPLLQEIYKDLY
Chain of Peroxisome proliferator-activated receptor delta (Homo sapiens) (Q03181 whole entry, looked up): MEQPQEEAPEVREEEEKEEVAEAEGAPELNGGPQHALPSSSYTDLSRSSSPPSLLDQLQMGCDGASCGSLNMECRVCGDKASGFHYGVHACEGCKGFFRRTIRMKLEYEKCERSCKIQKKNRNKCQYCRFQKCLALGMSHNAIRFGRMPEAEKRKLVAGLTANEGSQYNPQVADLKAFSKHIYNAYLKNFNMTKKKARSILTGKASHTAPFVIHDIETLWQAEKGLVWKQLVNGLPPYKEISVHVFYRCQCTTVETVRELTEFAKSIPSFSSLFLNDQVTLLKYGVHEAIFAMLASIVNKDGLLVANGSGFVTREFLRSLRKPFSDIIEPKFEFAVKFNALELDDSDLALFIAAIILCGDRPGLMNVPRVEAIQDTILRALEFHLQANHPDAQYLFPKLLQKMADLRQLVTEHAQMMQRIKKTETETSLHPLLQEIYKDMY
Chain of Bile acid receptor (Homo sapiens) (Q96RI1 whole entry, looked up): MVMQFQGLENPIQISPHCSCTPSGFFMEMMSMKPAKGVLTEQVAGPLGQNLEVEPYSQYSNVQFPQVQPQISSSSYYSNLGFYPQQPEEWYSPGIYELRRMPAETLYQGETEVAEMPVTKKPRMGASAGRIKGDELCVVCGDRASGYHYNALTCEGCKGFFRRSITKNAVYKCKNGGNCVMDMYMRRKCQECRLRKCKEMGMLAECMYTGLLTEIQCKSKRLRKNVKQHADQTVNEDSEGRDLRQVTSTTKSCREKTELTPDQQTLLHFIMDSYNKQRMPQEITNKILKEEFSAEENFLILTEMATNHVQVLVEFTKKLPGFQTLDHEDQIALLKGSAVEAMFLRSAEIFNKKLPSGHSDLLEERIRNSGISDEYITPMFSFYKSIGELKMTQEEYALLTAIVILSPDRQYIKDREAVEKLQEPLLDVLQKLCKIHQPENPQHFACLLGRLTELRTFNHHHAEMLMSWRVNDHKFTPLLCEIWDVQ
Chain of Glucocorticoid receptor (Homo sapiens) (P04150 whole entry, looked up): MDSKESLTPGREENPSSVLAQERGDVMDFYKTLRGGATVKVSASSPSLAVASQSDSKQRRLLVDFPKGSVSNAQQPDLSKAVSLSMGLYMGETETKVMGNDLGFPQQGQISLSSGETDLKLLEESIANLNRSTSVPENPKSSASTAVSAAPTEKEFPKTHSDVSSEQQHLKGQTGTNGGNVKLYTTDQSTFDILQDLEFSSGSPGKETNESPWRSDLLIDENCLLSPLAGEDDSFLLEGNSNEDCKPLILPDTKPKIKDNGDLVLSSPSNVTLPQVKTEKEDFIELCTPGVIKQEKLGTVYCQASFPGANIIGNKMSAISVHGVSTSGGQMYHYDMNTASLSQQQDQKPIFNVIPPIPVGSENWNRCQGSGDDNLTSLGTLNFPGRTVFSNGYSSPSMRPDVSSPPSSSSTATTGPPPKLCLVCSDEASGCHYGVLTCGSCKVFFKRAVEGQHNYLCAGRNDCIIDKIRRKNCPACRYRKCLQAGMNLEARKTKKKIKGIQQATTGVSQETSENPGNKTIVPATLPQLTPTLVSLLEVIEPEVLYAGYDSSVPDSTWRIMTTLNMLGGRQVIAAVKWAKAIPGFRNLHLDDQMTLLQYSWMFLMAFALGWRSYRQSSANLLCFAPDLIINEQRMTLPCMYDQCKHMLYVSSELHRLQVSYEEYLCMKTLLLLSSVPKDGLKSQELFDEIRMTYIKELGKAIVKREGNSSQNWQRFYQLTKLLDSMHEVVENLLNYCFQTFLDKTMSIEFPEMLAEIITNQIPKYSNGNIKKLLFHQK
Chain of Vitamin D3 receptor (Homo sapiens) (P11473 whole entry, looked up): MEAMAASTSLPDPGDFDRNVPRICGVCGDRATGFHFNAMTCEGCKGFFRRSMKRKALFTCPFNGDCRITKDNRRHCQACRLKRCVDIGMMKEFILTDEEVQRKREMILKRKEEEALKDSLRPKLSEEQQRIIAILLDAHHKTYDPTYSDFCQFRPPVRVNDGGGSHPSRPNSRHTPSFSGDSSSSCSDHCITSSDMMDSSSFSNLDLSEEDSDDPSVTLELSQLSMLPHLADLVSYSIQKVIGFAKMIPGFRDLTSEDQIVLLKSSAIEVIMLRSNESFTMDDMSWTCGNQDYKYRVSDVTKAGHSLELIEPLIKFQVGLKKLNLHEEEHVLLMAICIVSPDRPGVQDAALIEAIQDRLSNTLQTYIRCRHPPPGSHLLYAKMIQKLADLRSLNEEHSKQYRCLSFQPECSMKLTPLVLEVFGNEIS
Chain of Retinoic acid receptor RXR-alpha (Homo sapiens) (P19793 whole entry, looked up): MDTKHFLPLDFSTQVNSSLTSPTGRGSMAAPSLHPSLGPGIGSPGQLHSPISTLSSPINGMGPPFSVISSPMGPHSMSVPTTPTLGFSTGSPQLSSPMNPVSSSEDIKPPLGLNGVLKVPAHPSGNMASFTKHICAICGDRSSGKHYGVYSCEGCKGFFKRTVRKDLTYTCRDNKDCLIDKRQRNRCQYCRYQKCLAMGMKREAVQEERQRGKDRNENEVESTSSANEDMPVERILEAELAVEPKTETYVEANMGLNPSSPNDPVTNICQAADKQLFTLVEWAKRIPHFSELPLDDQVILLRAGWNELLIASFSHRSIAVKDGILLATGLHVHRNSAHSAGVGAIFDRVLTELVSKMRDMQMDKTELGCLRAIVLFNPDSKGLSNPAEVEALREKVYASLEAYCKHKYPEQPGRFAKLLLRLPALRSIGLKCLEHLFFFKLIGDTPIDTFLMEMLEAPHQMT

SMILES	activation [1]	outcome [2]	max response [3]	Potency [4]	outcome [5]	outcome [6]	outcome [7]	outcome [8]	max response [9]	outcome [10]	outcome [11]	max response [12]	max response [13]	activity change % (negative = inhibition) [14]	Potency [15]	Potency [16]	activation [17]	activation [18]	Potency [19]	outcome [20]
O=c1[nH][nH]c(=O)c2cc([N+](=O)[O-])ccc12	0.885% (inactive)	inactive	10.6%	inactive	inactive	inactive	inactive	inactive	-1.84%	inactive	inactive	-8.03%	10.6% (inactive)	15.8% (inactive)	inactive	inactive	-3.95% (inactive)	0.392% (inactive)	–	–
CCCCCCCCCCCCC1CO1 (stereo not given)	0.241% (inactive)	inactive	-13.1%	inactive	inactive	inactive	–	–	-5.24%	inactive	inactive	-6.03%	–	-0.964% (inactive)	inactive	–	–	0.702% (inactive)	inactive	–
Oc1c(Cl)ccc(Cl)c1Cl	–	–	–	–	–	–	inactive	–	2.14%	inactive	inactive	1.62%	17.5% (inactive)	13.7% (inactive)	inactive	–	1.05% (inactive)	–	inactive	inactive
CC(=O)Nc1cccc(N)c1	-4.95% (inactive)	inactive	38.5%	inactive	inactive	inactive	inactive	inactive	-8.93%	inactive	inactive	-0.371%	6.6% (inactive)	-3.78% (inactive)	inactive	–	1.81% (inactive)	0.511% (inactive)	inactive	–
CCOCC(=O)O	2.71% (inactive)	inactive	-19%	inactive	inactive	inactive	inactive	inactive	-7.45%	inactive	–	2.97%	4.52% (inactive)	4.7% (inactive)	inactive	inactive	-3.4% (inactive)	0.266% (inactive)	inactive	–
Clc1ccc(Cl)c(Cl)c1Cl	16% (inactive) and -12% (inactive)	inactive	9.65% and -40.7%	inactive	inactive	inactive	inactive	inactive	-17% and 0.458%	inactive	inactive	6.74% and -2.64%	10.9% (inactive) and -11.3% (inactive)	26.9% (inactive)	inactive	inactive	-4.49% (inactive) and 4.59% (inactive)	0.56% (inactive) and -0.536% (inactive)	–	–
C=CC(=O)NC(C)C	2.34% (inactive)	inactive	-15.9%	inactive	inactive	inactive	–	inactive	-3.51%	inactive	inactive	5.01%	0.568% (inactive)	-0.537% (inactive)	inactive	–	-0.785% (inactive)	0.588% (inactive)	inactive	–
CCNc1cc(O)ccc1C	–	–	–	–	–	–	inactive	inactive	-5.56%	inactive	inactive	-2.01%	1.41% (inactive)	14.6% (inactive)	inactive	59.6 µM (active)	-1.04% (inactive)	–	inactive	inactive
C=C(C)C(=O)OCC(C)C	–	–	-19.3%	inactive	inactive	–	inactive	inactive	-16.8%	inactive	inactive	-5.76%	-6.82% (inactive)	1.27% (inactive)	inactive	–	-1.84% (inactive)	1.27% (inactive)	inactive	inactive
O=C(O)c1cccc(Cl)c1Cl	6.71% (inactive)	inactive	5.12%	inactive	inactive	inactive	inactive	inactive	-8.8%	inactive	–	-3.86%	-4.53% (inactive)	–	inactive	inactive	-0.257% (inactive)	0.0203% (inactive)	inactive	–
COc1ccc(N)c(C)c1	–	–	-12.2%	–	–	–	inactive	inactive	-12.9%	inactive	–	-2.69%	8.01% (inactive)	-12.3% (inactive)	inactive	inactive	–	-0.857% (inactive)	inactive	inactive
CC(C)=C1CCC(C)CC1=O (stereo not given)	-0.919% (inactive)	inactive	-8.22%	inactive	inactive	inactive	inactive	inactive	-4.57%	inactive	–	3.58%	6.87% (inactive)	-6.39% (inactive)	inactive	inactive	-1.57% (inactive)	-0.315% (inactive)	–	–
O=C1C=CCCC1	–	–	-11%	inactive	inactive	–	–	–	8.41%	inactive	inactive	-1.74%	-1.33% (inactive)	-3.89% (inactive)	inactive	–	-3.28% (inactive)	-0.0951% (inactive)	inactive	inactive
C=CCOC(=O)CCCCCCCC	–	–	–	–	inactive	inactive	inactive	inactive	–	–	–	-1.68%	–	-0.411% (inactive)	–	inactive	-2.19% (inactive)	–	–	inactive
Nc1ccc(Cl)cc1[N+](=O)[O-]	-4.92% (inactive)	inactive	66.3%	inactive	inactive	inactive	inactive	inactive	-5.09%	inactive	inactive	-5.59%	-5.85% (inactive)	1.54% (inactive)	inactive	–	-3.6% (inactive)	-1.3% (inactive)	–	–
Cc1ccc(C(=O)O)cc1	–	–	–	–	inactive	–	–	–	4.67%	inactive	–	-2.83%	-5.24% (inactive)	18.4% (inactive)	inactive	–	-5.46% (inactive)	–	inactive	inactive
